The campaign covered roughly 190,000 compounds. About 810 (0.43%) were called active. No stated cut-off is given here; in the data, active means inhibition above about 50%; inactive means the rest. Only a selection was taken, and actives are over-represented in it overall.

Sequence of Mannose-6-phosphate isomerase (Homo sapiens) (P34949 whole entry, looked up): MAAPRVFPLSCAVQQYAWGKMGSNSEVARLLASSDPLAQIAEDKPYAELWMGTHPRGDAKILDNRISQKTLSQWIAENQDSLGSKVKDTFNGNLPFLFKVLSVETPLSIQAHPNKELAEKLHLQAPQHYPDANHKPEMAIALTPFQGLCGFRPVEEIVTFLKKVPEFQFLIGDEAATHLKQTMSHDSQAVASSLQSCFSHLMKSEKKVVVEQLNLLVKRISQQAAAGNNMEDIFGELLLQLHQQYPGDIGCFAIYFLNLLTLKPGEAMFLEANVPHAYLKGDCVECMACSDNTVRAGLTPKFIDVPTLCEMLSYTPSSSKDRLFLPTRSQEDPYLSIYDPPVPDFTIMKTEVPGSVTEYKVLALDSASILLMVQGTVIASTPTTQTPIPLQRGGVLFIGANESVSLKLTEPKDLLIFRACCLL

This assay addresses Mannose-6-phosphate isomerase (Homo sapiens) (UniProt P34949). The experiment in a line: MPI enzyme activity inhibition – biochemical, fluorescence intensity, coupled assay, primary screen (AID 1209).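 Further: plate controls were DMSO vehicle for no effect and wells lacking substrate for full effect.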 As to conditions: purified PMI enzyme, at 20 µM, active compounds read high.
By inhibition is commonly meant the relative decrease from the control value, in per cent. As for `Brc1ccccc1-c1nnc2sc(-c3ccc4c(c3)OCCO4)nn12`, the inhibition was 22.5% (inactive).

On to `Cc1cccc(Nc2c([N+](=O)[O-])c(=O)n(C)c3ccccc23)c1`, for which the inhibition is 2.7% (inactive).

Turning to `CNC(=S)N(CCc1c(C)[nH]c2ccc(OC)cc12)Cc1cccnc1`, the inhibition was 16% (inactive).

Consider `COc1cc(C(=S)N2CCCC2)cc(Cl)c1O`, for which the inhibition is 4.8% (inactive). For the compound `CCCCCn1c(NC(=O)c2ccco2)c(S(=O)(=O)c2ccc(C)cc2)c2nc3ccccc3nc21`, the inhibition is 20% (inactive).

For `CCOC(=O)CC(=O)Nc1ccc(Br)cc1C(=O)O`, the inhibition is 7.4% (inactive).

Regarding `CCOC(=O)c1c(N)sc2c1CCCC2`, the inhibition was 5.6% (inactive).

Turning to `COc1ccc(C(=O)NC(C)c2ccccc2)cc1Br` (stereo unspecified), the inhibition is 3.2% (inactive). In the case of `O=C(O)c1ccc(S(=O)(=O)N2CCCCCC2)cc1` it was 2.4% (inactive); in that of `O=C(c1ccccc1)c1c(O)nc(-c2ccccc2)n(-c2ccccc2)c1=O`, 108% (active). In the case of `O=C(CN1CCCC1)Nc1ccc(F)cc1` it was -11.5% (inactive); in that of `CCOC(=O)c1sc(NC(=O)c2cc(-c3ccccc3)nc3ccccc23)c(C#N)c1C`, 79% (active); in that of `N#Cc1cc(-c2ccccc2)c[nH]c1=O`, 6.1% (inactive). For `Oc1ccc(-c2cn3c(n2)SCC3)cc1`, the inhibition was -8.6% (inactive). For the compound `CCN(CC)Cc1cc(NC2=NS(=O)(=O)c3ccccc32)ccc1OC(=O)c1ccccc1`, the inhibition is -5.8% (inactive). As to `COc1ccc(OC)c(NS(=O)(=O)c2ccc(NC(=O)c3ccc(NS(C)(=O)=O)cc3)cc2)c1`, the inhibition is 1.4% (inactive). With `COc1ccc(N2C(=S)NC(C)(C)CC2(C)c2ccc(OC(C)=O)cc2OC(C)=O)cc1` (stereo unspecified) the figure was -2.5% (inactive).

Turning to `CCC1Oc2ccc(C)cc2N(CC(=O)NCc2ccco2)C1=O` (stereo unspecified), the inhibition was 6.6% (inactive).

For the compound `CC(C)c1ccc(CN2CC(C(=O)O)CC2=O)cc1` (stereo unspecified), the inhibition is -7% (inactive).

As to `CCOc1ccc(C(=O)Nc2ccc(N3CCCC3)cc2)cc1`, the inhibition was -29% (inactive). As for `C#CCOCCOCCOCCNc1nc(N2CCN(C(=O)[C@H]([C@@H](C)CC)n3cc(CCCN=C(N)N)nn3)CC2)nc(N2CCN(C(=O)[C@H](C)n3cc(CCCN=C(N)N)nn3)CC2)n1`, the inhibition was -22.8% (inactive).

Consider `COc1ccc(C(=O)Nc2ccc(CN3CCCCC3)cc2)cc1`, for which the inhibition was 3% (inactive).

Regarding `Cc1ccc(C(=O)CSc2nsc(C)c2C#N)cc1`, the inhibition is 7.2% (inactive).

As for `O=C(CSC1=Nc2ccccc2C2CC=NN12)Nc1ccc(F)cc1Cl` (stereo unspecified), the inhibition was 12.3% (inactive). `Cc1ccc(-c2nc(N)sc2C)cc1`: the inhibition was -11% (inactive). For the compound `Cc1ccsc1/C=C1\CCc2ccccc2C1=O`, the inhibition is 25.2% (inactive). For the compound `COc1cc2c(cc1OC)C1(Nc3c-2c(Cc2ccccc2)nn3-c2ccccc2)C(=O)Nc2ccccc21` (stereo unspecified), the inhibition is 9.3% (inactive).

On to `O=[N+]([O-])c1cc(Cl)c(O)c2ncccc12`, for which the inhibition is 51.7% (active). Regarding `COc1ccc(OC)c(NC(=O)CCNS(=O)(=O)c2cccs2)c1`, the inhibition is 0.3% (inactive).

With `Cc1oc2c(c1C(=O)c1ccccc1)C(=O)C(=O)c1ccccc1-2`, the inhibition was 73.6% (active). With `Cc1[nH]c(=S)[nH]c(=O)c1CCCO` the figure was 12.6% (inactive); with `O=C(CSc1n[nH]c(=O)[nH]c1=O)Nc1ccc(C(=O)O)cc1`, -8.4% (inactive). For the compound `O=C(Nc1nc2c(s1)CCCC2)c1nn(Cc2ccccc2)c(=O)c2ccccc12`, the inhibition was 0.4% (inactive). Take `CC(c1nc2ccccc2o1)N1C(=O)c2ccccc2C1=O` (stereo unspecified): the inhibition is 66.9% (active).

`Cc1ccc(Cn2c(=O)sc3ccccc3c2=O)cc1`: the inhibition was 18.9% (inactive).

Regarding `Cc1ccc(-c2nnc3n2N=C(c2ccc(Br)cc2)CS3)cc1`, the inhibition is -12.4% (inactive). Take `COc1cccc(NC(=O)C2CC(=O)n3cnnc3S2)c1` (stereo unspecified): the inhibition is 51.1% (active).

With `CCOC(=O)c1sc(NC(=O)C2CCCO2)c(C(=O)OCC)c1C` (stereo unspecified), the inhibition is 11.4% (inactive). In the case of `O=C1c2ccccc2C(=O)N1c1ccc(-c2nc3ccccc3o2)cc1` it was -2.8% (inactive); in that of `COCc1[nH]nc2c1C(c1ccc(OC)cc1)C(C#N)=C(N)O2` (stereo unspecified), 21.3% (inactive); in that of `C[N+]1(CC#CC(O)(c2ccccc2)c2ccccc2)CCCC1`, 21.6% (inactive).

Consider `O=[N+]([O-])c1cc2oc3c(c2c(C=NCc2ccncc2)c1O)CCCC3`, for which the inhibition was 27.8% (inactive).

Regarding `O=C(O)CCC(=O)Nc1ccc(Cc2ccc(NC(=O)CCC(=O)O)c(O)c2)cc1O`, the inhibition was -9.3% (inactive). `NS(=O)(=O)c1ccc(NC(=O)COC(=O)/C=C/c2ccc([N+](=O)[O-])cc2)cc1`: the inhibition was -1.2% (inactive). Regarding `S=C(c1ccc(-c2ccccc2Cl)o1)N1CCOCC1`, the inhibition is 70.8% (active).

Turning to `CCN1CCN(C(=O)c2oc(=O)c3ccccc3c2-c2ccc(C)cc2)CC1`, the inhibition is -1.6% (inactive).

Regarding `COc1ccc(C(=O)NC(=S)NCC2CCCO2)cc1` (stereo unspecified), the inhibition is 2.8% (inactive). As for `c1ccc(OCc2nnc3n2N=C(c2ccccc2)CS3)cc1`, the inhibition was 47.7% (inactive). In the case of `O=C1Nc2ccc([N+](=O)[O-])cc2C1=Nc1cccc(CO)c1`, the inhibition is 56.8% (active). As to `CCCn1c(CNS(=O)(=O)c2ccc(C)cc2)nc2ccccc21`, the inhibition was 83.3% (active). For `O=c1[nH]c2ccc(N=Cc3c(O)ccc4cc(Br)ccc34)cc2[nH]1`, the inhibition is 64.6% (active). As for `Oc1c(Br)cc(Br)cc1C=NCc1ccc(F)cc1`, the inhibition is -4.2% (inactive). For `O=C(NNC(=S)Nc1ccccc1)c1cccs1`, the inhibition is -13.9% (inactive).

As for `NC(=O)c1ccc(N=C2C(=O)Nc3ccc([N+](=O)[O-])cc32)cc1`, the inhibition was 52.5% (active). In the case of `Cc1nc(NC(=O)c2ccccc2)sc1-c1csc(Nc2ccc(Cl)cc2)n1` it was 53.1% (active); in that of `C/C(=N\Nc1nc(N2CCOCC2)nc(N2CCOCC2)n1)c1cccc([N+](=O)[O-])c1`, -11.8% (inactive). As to `N#CC(c1cccc(Cl)c1)c1ncc(C(F)(F)F)cc1Cl` (stereo unspecified), the inhibition is 9.9% (inactive). In the case of `Cc1cccc(N2C(=O)CC(Sc3ncn[nH]3)C2=O)c1` (stereo unspecified) it was 34.7% (inactive); in that of `CC(C)(CNS(C)(=O)=O)SCc1ccc(Cl)cc1`, -12.2% (inactive); in that of `Cc1cc(C)c(NC(=O)COC(=O)c2cccc3c2C(=O)c2ccccc2C3=O)c(C)c1`, 5.1% (inactive). On to `CCN(CC)S(=O)(=O)c1ccc(/C=C/C(=O)OCC(=O)Nc2ccc(S(N)(=O)=O)cc2)cc1`, for which the inhibition is 70.7% (active). As to `CCOC(=O)N1CCC(Nc2c(N3CCN(c4cccc(C(F)(F)F)c4)CC3)c(=O)c2=O)CC1`, the inhibition is -9.4% (inactive).

Turning to `CCC(=O)Nc1ccc2ccccc2c1`, the inhibition is 12% (inactive).

On to `Cc1cc(F)ccc1S(=O)(=O)N1CCCOC1CNC(=O)C(=O)NCc1ccco1` (stereo unspecified), for which the inhibition was -3.1% (inactive).

`CCOc1ccc(NC(=O)CSc2nnc(-c3ccccn3)n2C)cc1`: the inhibition is 2.1% (inactive).

Regarding `O=C(Cc1csc(N2CCOCC2)n1)N/N=C/c1cccc(O)c1`, the inhibition was 3.3% (inactive). In the case of `CCOc1ccc(NC(=S)Nc2ccc3nsnc3c2)cc1` it was 46.4% (inactive); in that of `COCCN=c1scc(-c2cccs2)n1/N=C(\C)c1ccco1`, -16.8% (inactive).

As to `Cc1ccc(Nc2cc(-n3nc(C)cc3C)ncn2)c(C)c1`, the inhibition is -0.1% (inactive). In the case of `COc1ccc(O)c(/C=N/NC(=S)Nc2cccc(S(=O)(=O)N(C)C)c2)c1` it was -10.9% (inactive); in that of `CC(=O)Nc1cc(OC(C)=O)c2nonc2c1OC(C)=O`, 83.9% (active); in that of `CCc1ccc(O)c(N=Cc2cccc(C)c2O)c1`, 18.5% (inactive).

Consider `CCOc1ccc(CNC(=O)CCCOc2cc(=O)n(C)c3ccccc23)cc1`, for which the inhibition was -6.3% (inactive). Consider `Cc1ccc(N2C(=O)NC(C(F)(F)F)(C(F)(F)F)C3=C2CC(C)(C)CC3=O)cc1`, for which the inhibition was 2.1% (inactive). Consider `O=c1c(-c2ccc(O)cc2)coc2cc(OC3OC(CO)C(O)C(O)C3O)cc(O)c12` (stereo unspecified), for which the inhibition is -6.4% (inactive).

Turning to `O=C(CCNc1ccccc1)c1cccc([N+](=O)[O-])c1`, the inhibition was 56.8% (active).

On to `COC(=O)c1ccc(C2C(Oc3ccc(OC)cc3)C(=O)N2CCc2ccc(F)cc2)cc1` (stereo unspecified), for which the inhibition is -0.6% (inactive).

As to `Oc1cccc(/C=N/N(Cc2ccccc2)c2ccccc2)c1`, the inhibition is 10% (inactive).

Regarding `CCOc1cc(CNc2ccc(S(N)(=O)=O)cc2)cc(Cl)c1OC`, the inhibition was 3% (inactive).

`CC(C(=O)Nc1ccccc1C(=O)O)n1c(C(F)(F)F)nc2ccccc21` (stereo unspecified): the inhibition was 1.2% (inactive).

Take `O=C(Nn1cnnc1)C1CCCN1S(=O)(=O)c1ccc(F)cc1` (stereo unspecified): the inhibition is -3.3% (inactive).

Consider `COc1ccc(S(=O)(=O)N2Cc3ccccc3CC2C(=O)O)cc1OC` (stereo unspecified), for which the inhibition was -6.9% (inactive). As for `CCC(C)(C(=O)NC1CCCCC1)N(Cc1ccco1)C(=O)CC1NC(=O)NC1=O` (stereo unspecified), the inhibition was 8.4% (inactive). For `O=C(O)CCC(=O)NNC(=O)CCC(=O)Nc1ccccc1`, the inhibition is 13.6% (inactive). Turning to `COc1ccccc1N1C(=O)CC(Sc2nc(C)cc(C)n2)C1=O` (stereo unspecified), the inhibition was 0.4% (inactive). Consider `O=C(O)CNC(=O)CC1S/C(=N/N=C2/NC(=O)CS2)NC1=O` (stereo unspecified), for which the inhibition was 25.1% (inactive). With `COc1cc(CNc2ccc3[nH]c(=O)[nH]c3c2)cc(Br)c1OCC(=O)NC(C)(C)C`, the inhibition was 29.5% (inactive). In the case of `CC1CCCCN1Cc1c(O)ccc2c(=O)c(-c3nc4ccccc4s3)c(N)oc12` (stereo unspecified) it was 58% (active); in that of `O=C(CN1C(=O)C2C3C=CC(C3)C2C1=O)Nc1ccc(F)cc1` (stereo unspecified), 0.9% (inactive). In the case of `CCN(CC)CCNCc1ccc(-c2ccc(Cl)cc2)o1`, the inhibition is -7% (inactive). Turning to `O=Cc1cn(-c2ccc(F)cc2)c2ccccc12`, the inhibition was 4.3% (inactive). Take `CCOC(=O)Cc1csc(NC(=O)c2c(O)c3ccccc3n(C)c2=O)n1`: the inhibition was 7.5% (inactive). Take `O=C(O)c1ccc(Nc2ncnc3c2cnn3Cc2ccccc2)cc1`: the inhibition is 7.1% (inactive). With `COc1ccc2c(c1)-c1nc(/N=C/c3c(O)ccc4ccccc34)sc1CC2` the figure was 77.9% (active); with `Cn1c(=Nc2ccc(N3CCOCC3)cc2)ccc2ccccc21`, 78.4% (active).

Take `O=C(/N=C1\NC(=O)C(F)(C(F)(F)F)S1)NC1CCCCC1` (stereo unspecified): the inhibition is 74.7% (active).

(Values after PubChem BioAssay AID1209 (Sanford-Burnham Center for Chemical Genomics, 2008).)
